Bioassay records as filed in PubChem.
Hits are enriched below; roughly 3.5% of the tested compounds scored in any of these assays.
Mtb UGM inh – Mtb UDP-galactopyranose mutase inhibition. 320,000 tested, 0.06% active. P9WIQ1. inhibition, % at 10 µM. AID 504406. purified UGM, fluorescence polarization probe displacement; in the data active = inhibition above about 10%, passing the limit was not always enough
Mtb FBA inh – Mtb fructose-bisphosphate aldolase inhibition; P9WQA3; purified M. tuberculosis FBA, fluorescence read-out; inhibition, % at 1 µM; 360,000 tested, 2.3% active; AID 588726;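 also: 0% = vehicle and 100% = reference inhibitor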
Target sequence (P9WQA3 whole entry, looked up): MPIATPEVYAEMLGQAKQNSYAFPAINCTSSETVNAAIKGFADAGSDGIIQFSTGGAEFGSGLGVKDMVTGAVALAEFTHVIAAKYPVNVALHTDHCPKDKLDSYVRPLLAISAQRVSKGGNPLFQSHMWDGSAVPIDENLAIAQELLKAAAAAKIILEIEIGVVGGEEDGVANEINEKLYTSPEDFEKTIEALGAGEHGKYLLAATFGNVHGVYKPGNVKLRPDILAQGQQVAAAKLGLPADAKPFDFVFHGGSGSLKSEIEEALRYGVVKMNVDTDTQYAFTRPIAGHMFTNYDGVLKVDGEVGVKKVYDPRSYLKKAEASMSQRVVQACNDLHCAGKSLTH
Rv3671c protease – inhibits the M. tuberculosis serine protease Rv3671c. P9WHR9. inhibition, % at 5.96 µM. 320,000 tested, 0.048% active; in the data active = inhibition above about 38%;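 also: extracellular domain of Rv3671c used as enzyme; 0% = enzyme with DMSO and 100% = no enzyme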
FadD28 binding – blocks FadD28 binding to the bisubstrate probe; fluorescence polarization; inhibition, % at 12.5 µM; 360,000 tested, 0.22% active; in the data active = inhibition above about 8.5%, passing the limit was not always enough
GDH-TPI counter-1 – counter-screen for M. tuberculosis FBA inhibitors: GDH-TPI coupled enzymes. 360,000 tested, 1.2% active. GDH-TPI coupled enzyme counterscreen, NADH absorbance. inhibition, % at 4.8 µM; in the data active = inhibition above about 30%;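 also: 0% = DMSO wells and 100% = wells lacking the enzyme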
Mtb hypoxia inh – reduces hypoxia-regulated biosensor signal in M. tuberculosis. M. tuberculosis hypoxia-regulated fluorescent reporter, fluorescence. fluorescence inhibition, % (concentration not given with the values). 300,000 tested, 0.1% active. AID 1159583; in the data active = fluorescence inhibition mostly above about 23%, no sharp cut-off; inactive = mostly below about 17%
Mtb FBA confirm – Mtb FBA inhibition, confirmed | shares compounds with Mtb FBA inh | purified M. tuberculosis FBA, fluorescence read-out | inhibition, % at 1 µM | 5,600 tested, 78% active | AID 651616;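 also: 0% = vehicle wells and 100% = reference inhibitor wells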
GDH-TPI counter-2 – counter-screen for M. tuberculosis FBA inhibitors: GDH-TPI coupled enzyme inhibition; shares compounds with Mtb FBA inh; GDH-TPI coupled enzyme counterscreen, fluorescence; inhibition, % at 1 µM; 5,600 tested, 81% active; AID 652141; in the data active = inhibition above about 10%
GDH-TPI dose – inhibits GDH-TPI coupling enzymes in dose response; GDH-TPI coupled enzyme assay, fluorescence, artifact counterscreen; IC50, µM; shares compounds with Mtb FBA inh; AID 652145; 170 tested, 79% active; call rule not given here
Starred values were filed as active, the others as inactive; ? = inconclusive; . = no result shown; + = active, no number. Rule as the data show it, unless noted: active = inhibition above about 27%; inactive = the rest.

SMILES	Mtb UGM inh	Mtb FBA inh	Rv3671c protease	FadD28 binding	GDH-TPI counter-1	Mtb hypoxia inh	Mtb FBA confirm	GDH-TPI counter-2	others
CC1CCCN(S(=O)(=O)c2cccc(-c3cn4cccnc4n3)c2)C1 (centres undefined)	-2.5	75.5*	7.8	-1.6	8.7	5.6	122.2*	139.1*
O=C(NCCc1cn2ccccc2n1)C1CCCCC1	-0.5	27.4*	10.9	0.9	3.9	4.9	109.2*	80.0*
O=C(CC1S/C(=N/N=Cc2cccs2)NC1=O)Nc1ccccc1F (centres undefined)	.	.	.	.	.	2.2	.	.
CCOc1cccc2sc(N(CCN(C)C)C(=O)/C=C/c3cccs3)nc12	-2.5	-6.2	-7.5	-7.2	4.3	12.7	.	.
Fc1ccc(NC(=S)Nc2cccc3ccccc23)cc1F	0.8	48.6*	-3.3	-2.8	10.9	0.4	24.0	16.5*
CCc1ccn2cc(-c3ccc4c(c3)OCO4)nc2c1	1.1	91.3*	2.6	-1.3	12.6	9.2	64.9*	43.2*
O=C(NN=Cc1ccc(Br)cc1)c1cc[n+](Cc2ccccc2)cc1	.	.	.	.	.	-1.8	.	.
CCC(C)n1c(O)c(C=NCc2cccnc2)c(=O)[nH]c1=S (centres undefined)	4.2	-1.7	0.1	-0.8	29.8	4.0	.	.
CC1C(=O)OC2CC34C5CC(C(C)(C)C)[C@]36C(OC(=O)C6O)O[C@@]4(C(=O)O5)[C@]21O (some centres undefined)	.	.	.	.	.	0.4	.	.
CCCCNc1c(-c2ccc(-c3ccc(OC)cc3)c(OC)c2)nc2ccccn12	.	72.8*	14.1	-0.7	22.9	6.5	82.3*	59.3*
CCOC(=O)C1=C(C)NC(C)=C(C(=O)OCC)C1c1cn(-c2ccccc2)nc1-c1ccco1	3.0	60.9*	-3.7	-4.8	4.1	.	3.2	-5.6
COc1cc(C=NNC(=O)c2ccc(O)cc2)ccc1OCC(=O)N1CC(C)OC(C)C1 (centres undefined)	.	.	.	.	.	11.8	.	.
COc1ccc2c(COC(=O)CCS(=O)(=O)c3ccc(C)cc3)cc(=O)oc2c1	0.9	106.6*	2.1	-0.8	9.1	-9.9	30.2*	25.8*
CC(C)SCC(=O)Nc1ncc2c(n1)-c1ccccc1CC2	1.6	28.8*	-0.4	-1.6	7.4	9.8	3.2	1.7
O=C(NN=Cc1cnc(N2CCCCC2)s1)c1ccc(C(F)(F)F)cc1	.	.	.	.	.	11.9	.	.
CCCC(=O)Nc1ccc2oc(-c3cccnc3)nc2c1	1.6	74.3*	3.6	-2.1	3.3	-6.9	169.0*	138.4*
CCOc1ccc2[nH]c3c(NCCO)ncnc3c2c1	0.7	77.9*	.	-2.0	1.5	3.4	45.3*	43.5*
Cc1[nH]nc2c1C(c1cccc(O)c1)C1=C(CC(C)(C)CC1=O)N2 (centres undefined)	1.3	32.6*	-4.2	-1.9	9.4	-2.2	17.3	13.8*
O=C(COc1ccc2c(c1)oc(=O)c1ccccc12)NCC1CCC(C(=O)O)CC1 (centres undefined)	-1.1	33.9*	-3.5	-3.5	18.6	.	89.9*	53.9*
CCCCS(=O)(=O)Nc1ccc2cn[nH]c2c1	-0.2	-2.3	-5.2	-4.8	-7.1	0.2	.	.
O=C(O)C1CCN(C(=O)COc2ccc3c4c(c(=O)oc3c2)CCC4)CC1	0.9	41.0*	4.6	1.3	15.7	.	124.2*	78.8*
CCCn1c(CCC(=O)O)ccc1-c1cccs1	1.0	35.1*	1.4	-2.1	9.9	12.6	98.0*	83.6*
Cc1cc2nc(-c3ccc[nH]c3=O)n(Cc3ccccc3F)c2cc1C	-4.1	14.4	.	.	-3.2	8.6	.	.
O=[N+]([O-])c1cccc(C=NN2CCN(Cc3ccccc3)CC2)c1	.	.	.	.	.	2.9	.	.
O=C(CCCN1C(=O)/C(=C\c2cccs2)SC1=S)Nc1cccc(C(=O)O)c1	5.7	0.8	1.8	0.0	13.2	13.2	.	.
SMILES	Mtb UGM inh	Mtb FBA inh	Rv3671c protease	FadD28 binding	GDH-TPI counter-1	Mtb hypoxia inh	Mtb FBA confirm	GDH-TPI counter-2	others
COCCCN1CN(S(=O)(=O)c2ccc(Cl)cc2)c2nc3ccccc3nc21	1.1	14.8	-5.5	?	26.6	19.3	.	.
Cc1ccc(C=NNC(=S)Nc2cccc(S(=O)(=O)N(C)C)c2)o1	.	.	.	.	.	11.7	.	.
CC(=O)N1N=C(c2ccncc2)OC12CCCCC2	0.0	88.7*	1.5	-1.0	0.0	4.3	48.8*	39.6*
O=C(NN=Cc1coc2ccc(Cl)cc2c1=O)c1ccc(O)cc1	.	.	.	.	.	12.8	.	.
COc1ccc2ccc(=O)oc2c1	-0.3	67.8*	8.6	-2.8	15.7	.	88.1*	82.1*
O=C(Cc1ccccc1)Nc1ccc(-c2nnc(-c3ccco3)o2)cc1	3.2	50.6*	-17.1	-0.3	15.4	.	+	151.3*
Cc1ccccc1NC(=O)c1cc(-c2ccco2)nc2ccccc12	.	5.2	.	-3.4	12.3	.	.	.
Cc1cccc(-c2cc3nc(-c4ccccc4)cc(N4CCC5(CC4)OCCO5)n3n2)c1	2.3	24.7	-10.3	-1.7	7.5	.	.	.
COC(=O)C(C)Oc1cc(C)cc2oc(=O)c3c(c12)CCC3 (centres undefined)	-2.9	74.0*	-3.1	-1.6	9.5	6.1	+	+
COc1ccc(NC(=O)N(C)CC2Oc3ccc(NC(=O)Nc4ccc5c(c4)OCO5)cc3C(=O)N(C(C)CO)CC2C)cc1 (centres undefined)	.	.	.	.	.	2.1	.	.
CCCNS(=O)(=O)c1cccc(C(=O)OCc2cc(=O)oc3cc(OC)ccc23)c1	-0.6	38.0*	-22.9	-1.3	11.1	0.9	76.4*	58.8*
Cc1ccc(C=Nc2ccccc2C(N)=O)s1	1.1	58.4*	-4.2	1.3	13.3	-1.2	59.5*	50.2*
O=C1C=CC(=NN=C(c2ccccc2)c2ccccc2)C=C1	.	32.2*	.	-1.1	.	.	80.5*	66.6*
COCCNC(=O)C1(C)CCN(C(=O)c2ccc3c(c2)C(C)(C)CCC3(C)C)C1 (centres undefined)	.	27.2*	.	-0.5	-0.9	.	-3.7	-7.5
CC1(C)CC2C3=CCC4[C@@]5(C)CCC(O)[C@@](C)(CO)C5CC[C@@]4(C)[C@]3(C)CC(O)[C@@]2(CO)C(O)C1O (some centres undefined)	.	.	.	.	.	2.4	.	.
CCn1c2ccccc2c2cc(/C=N/n3cn[nH]c3=S)ccc21	-0.4	5.0	-4.6	2.6	20.5	.	.	.
Cc1cc(Nc2ccc(Cl)cc2)n2ncnc2n1	-1.8	4.8	.	-1.8	4.6	-0.6	.	.
Cc1nnc2sc(-c3ccc(-c4ccc(Cl)c(C(F)(F)F)c4)o3)nn12	-1.3	76.2*	-7.0	-27.9	14.8	4.5	129.6*	115.0*
C#CCOCCOCCOCCNc1nc(N2CCN(C(=O)CCCCCCCCCCNC(=O)C(CCSC)n3cc(CCO)nn3)CC2)nc(N2CCN(C(=O)CCCCCCCCCCNC(=O)C(CCSC)n3cc(CCO)nn3)CC2)n1 (centres undefined)	.	.	.	.	.	0.2	.	.
